Screens as filed in PubChem.
POLI inh: blocks human DNA polymerase iota activity; Q9UNA4; Pol iota fluorescent replication assay, 10 min; Potency, µM (highest dose often 115 µM), inactives show at the top dose activity, negative = inhibition, most hits filed as inhibitors; 390,000 compounds, 1% hits
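Fluorescent replication assay read twice, at 0 min and 10 min after adding 50 nM (final) substrate. Enzyme (10 nM) and compounds were first incubated 15 min at room temperature; enzyme-free buffer wells were negative controls.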
POLK inh: blocks human DNA polymerase kappa activity; Q9UBT6; purified Pol kappa, fluorescent DNA synthesis assay, 10 min; Potency, µM (highest dose often 107 µM), without a hit: at the top dose activity, negative = inhibition, actives largely listed as inhibitors; 400,000 compounds, 0.53% hits; AID 588579; note: % is set by controls: 0 for no effect and ±100 for the full control effect
Target sequence (Q9UBT6 whole entry, looked up): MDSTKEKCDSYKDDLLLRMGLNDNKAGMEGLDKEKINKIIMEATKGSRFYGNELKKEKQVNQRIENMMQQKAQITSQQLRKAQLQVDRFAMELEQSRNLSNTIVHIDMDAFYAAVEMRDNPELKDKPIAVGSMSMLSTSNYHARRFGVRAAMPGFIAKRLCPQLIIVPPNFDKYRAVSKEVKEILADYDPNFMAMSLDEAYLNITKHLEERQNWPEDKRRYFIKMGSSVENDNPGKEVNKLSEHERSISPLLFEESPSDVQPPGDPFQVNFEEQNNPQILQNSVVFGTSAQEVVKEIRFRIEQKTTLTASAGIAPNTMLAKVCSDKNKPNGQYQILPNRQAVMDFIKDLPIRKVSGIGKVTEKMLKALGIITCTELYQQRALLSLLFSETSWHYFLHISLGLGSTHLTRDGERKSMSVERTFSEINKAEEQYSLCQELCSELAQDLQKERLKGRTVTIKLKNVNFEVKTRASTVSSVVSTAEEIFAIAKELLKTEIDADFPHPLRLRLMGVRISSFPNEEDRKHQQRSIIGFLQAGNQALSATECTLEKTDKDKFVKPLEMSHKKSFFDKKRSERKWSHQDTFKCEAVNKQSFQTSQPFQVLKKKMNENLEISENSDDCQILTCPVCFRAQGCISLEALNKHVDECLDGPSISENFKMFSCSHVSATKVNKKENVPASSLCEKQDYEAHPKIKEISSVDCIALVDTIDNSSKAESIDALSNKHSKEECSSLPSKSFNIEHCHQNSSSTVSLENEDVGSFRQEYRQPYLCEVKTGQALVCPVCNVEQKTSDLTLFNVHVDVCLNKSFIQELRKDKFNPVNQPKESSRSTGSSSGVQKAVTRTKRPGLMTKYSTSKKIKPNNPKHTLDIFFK
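Pol kappa 10 nM + cpd, 15 min RT; start w/ substrate 50 nM final; fluorescence kinetic read, 0 and 10 min. Neg ctrl: buffer, no enzyme.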
POLB inh: inhibitors of human DNA polymerase beta. Pol beta primer extension/strand displacement, fluorescence kinetic. Potency, µM (highest dose often 114 µM), for inactives: top-dose activity change, negative = inhibition, most hits filed as inhibitors. 340,000 compounds, 1.3% hits. AID 485314. P06746; note: % is set by controls: 0 for no effect and ±100 for the full control effect
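Pol beta (10 nM) was preincubated with compound for 15 min at room temperature. The reaction was then started with 50 nM substrate and read immediately and after a further 10 min at room temperature.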
WRN inhibitor: inhibitors of human WRN helicase; Q14191; Potency, µM (series often up to 114 µM), inactives show at the highest dose activity change, negative = inhibition, hits mostly inhibitors; WRN helicase unwinding, fluorescent forked duplex, kinetic; AID 651768; 360,000 compounds, 0.46% hits; note: % is set by controls: 0 for no effect and ±100 for the full control effect; nearly all actives have a fitted effect of over 55% in size
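Primary qHTS, 1536-well format. 20 nM WRN + compound, 15 min RT; start with 100 nM forked fluorophore/quencher duplex, 2 mM ATP (final); kinetic read ex 525/em 598 nm.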
FEN1 inhibitor: human FEN1 inhibition. P39748. Recombinant FEN1 flap cleavage, fluorescence, 15 min. Potency, µM (series often up to 114 µM), for inactives: top-dose activity change, negative = inhibition, usual class: inhibitors. 390,000 compounds, 0.35% hits; note: % is set by controls: 0 for no effect and ±100 for the full control effect; nearly all actives have a fitted effect of over 65% in size
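Nuclease activity of 10 nM FEN1 was measured after 15 min of room-temperature exposure to titrated compounds, by adding 50 nM flap substrate and reading plates at 0 and 15 min.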
POLH inh: DNA polymerase eta (human) inhibition. 390,000 compounds, 1.2% hits. Q9Y253. Potency, µM (highest dose often 114 µM), without a hit: top-dose activity change, negative = inhibition, actives largely listed as inhibitors. recombinant Pol eta, fluorescent DNA replication assay; note: % is set by controls: 0 for no effect and ±100 for the full control effect
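Fluorescent replication assay: 50 nM final substrate added after a 15 min room-temperature compound preincubation with 10 nM enzyme. Signal taken at 0 min and again at 10 min.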
An asterisk follows results filed as active; [ ] = dose if it differs, or a comment. Compounds with a hit are over-represented: about 2.4% of the library has one in this group of screens. Calls come from the whole dose curve; as a rule, active = well fitted curve in the direction sought with a large enough effect; inconclusive = small, poorly fitted or top-dose-only effect, or another doubt; inactive = no such curve, though single readings can be large; an effect the other way counts as inactive or inconclusive. Potency is the fitted concentration of half-maximal effect.

Screening CC(C)[C@H](N)C(=O)N[C@@H](CCC(N)=O)C(=O)NCC(=O)N[C@@H](CCC(=O)O)C(=O)N[C@@H](CCC(=O)O)C(=O)N[C@@H](CO)C(=O)N[C@@H](CC(N)=O)C(=O)N[C@@H](CC(=O)O)C(=O)N[C@@H](CCCCN)C(=O)O returned POLK inh 16%[60.1 µM].
Screening CCc1ccc2oc(-c3ccc(C)c(NC(=O)COc4ccc(Cl)cc4)c3)nc2c1 returned POLI inh -4%, POLK inh -12% and FEN1 inhibitor -9%.
For O=C(OCC(=O)N1CCN(C(=O)c2ccco2)CC1)c1ccc(S(=O)(=O)N2CCCCC2)cc1 the results were POLI inh 14%, POLK inh -9%, POLB inh inconclusive, WRN inhibitor -15%, FEN1 inhibitor 1% and POLH inh -4%.
Cc1c(Cc2ccccc2)c(=O)oc2c(C)c(OCC(=O)N[C@@H](Cc3ccccc3)C(=O)O)ccc12 was read as POLI inh -10%, POLK inh -18%, POLB inh 50µM*, WRN inhibitor -11%[11.6 µM], FEN1 inhibitor -6% and POLH inh 50µM*.
Cc1sc(NC(=O)C2c3ccccc3Oc3ccccc32)c(C(=O)OC(C)C)c1C was read as POLI inh -2%, POLK inh -20%, POLB inh -1%, FEN1 inhibitor -15% and POLH inh -19%.
CC1=NOC(=O)/C1=C\c1ccc(-c2cc(Cl)ccc2Cl)o1 was read as POLI inh -11%, POLK inh -18%, POLB inh -2%, WRN inhibitor inconclusive, FEN1 inhibitor 2% and POLH inh -21%.
`CC(=O)COc1ccc2c(c1C)O/C(=C\c1ccco1)C2=O` gave POLI inh inconclusive, POLK inh inconclusive, POLB inh 45µM*, WRN inhibitor -10%, FEN1 inhibitor 1% and POLH inh 22µM*.
`CC(=O)Oc1c2occc2cc2ccc(=O)oc12` gave POLI inh inconclusive, POLK inh inconclusive, POLB inh 50µM*, WRN inhibitor -28%, FEN1 inhibitor -15% and POLH inh inconclusive.
CCOC(=O)c1c(NC(C)=O)c2c3c(sc2n1Cc1ccc(Cl)cc1)CCCC3 was read as POLI inh 35%, POLK inh 12%, POLB inh 23% and FEN1 inhibitor 2%.
CCOC(=O)c1c(Nc2ccc(C)c(C)c2)nnc(-c2ccccc2)c1-c1ccccc1 was read as POLI inh 22%, POLK inh -27%, POLB inh 2%, FEN1 inhibitor -5% and POLH inh inconclusive.
Screening N#Cc1c(NC(=O)CSc2nnc(-c3ccco3)n2-c2ccccc2)sc2c1CCC2 returned POLI inh inconclusive, POLK inh inconclusive, POLB inh 25µM*, WRN inhibitor -30%[57.1 µM], FEN1 inhibitor -3% and POLH inh inconclusive.
N#CC1=C(c2ccc(-c3ccccc3)cc2)COC1=O was read as POLI inh inconclusive, POLK inh -21%, POLB inh inconclusive, WRN inhibitor -2%[57.1 µM], FEN1 inhibitor 1% and POLH inh 89µM*.
COC(=O)c1sc(NC(=S)NNC(=O)c2c(Br)c(C)nn2C)c(C(=O)OC)c1C was read as POLI inh inconclusive, POLK inh -35%, POLB inh 22µM*, WRN inhibitor -18%, FEN1 inhibitor -24% and POLH inh 50µM*.
O=C(CCc1nc2sc3c(c2c(=O)[nH]1)CCCC3)N1CCN(c2ccccc2)CC1 was read as POLI inh 45µM*, POLK inh inconclusive, WRN inhibitor -2%[11.6 µM], FEN1 inhibitor -9% and POLH inh 79µM*.
For COc1cc(NC(=O)c2cc(-c3cccc(Cl)c3)on2)c(OC)cc1Cl the results were POLI inh -20%, POLK inh 15%, POLB inh 17%, FEN1 inhibitor 10% and POLH inh 3%.
CCC(CC)NC(=O)Cc1ccc(S(=O)(=O)N2CCOCC2)s1 was read as POLI inh inconclusive, POLK inh -19%, POLB inh inconclusive, WRN inhibitor -26%, FEN1 inhibitor -3% and POLH inh 10µM*.
For N#CC1=C2SCN(Cc3ccccc3)CN2C(=O)CC1c1ccc2c(c1)OCO2 (stereo unspecified) the results were POLI inh -6%, POLK inh -5%, POLB inh 45µM*, WRN inhibitor -35%, FEN1 inhibitor 8% and POLH inh -3%.
c1cncc(CNc2ncnc3ccc(-c4ccoc4)cc23)c1 was read as POLI inh 31%, POLK inh inconclusive, FEN1 inhibitor -1% and POLH inh -4%.
For CC[C@H](NC(=O)[C@H](CCC(=O)O)NC(=O)[C@H](CCC(=O)O)NC(=O)[C@H](CC(=O)O[S+](=O)([O-])c1cccc2c(NCCN)cccc12)NC(=O)[C@H](CCC(=O)O)NC(=O)[C@H](CC(=O)O)NC(C)=O)C(=O)ON[C@@H](C)C(=O)N[C@@H](CO)C(=O)N[C@@H](CCCCNC(=O)c1ccc(N=Nc2ccc(N(C)C)cc2)cc1)C(N)=O the results were POLK inh -2%[60.1 µM].
`c1nc(NCCN2CCOCC2)c2cc(-c3ccc4c(c3)OCO4)ccc2n1` gave POLK inh -9%[60.1 µM].
O=C(OC1Cc2c(O)cc(O)cc2OC1c1cc(O)c(O)c(O)c1-c1c(C2Oc3cc(O)cc(O)c3CC2OC(=O)c2cc(O)c(O)c(O)c2)cc(O)c(O)c1O)c1cc(O)c(O)c(O)c1 (stereo unspecified) was read as POLK inh 0.5µM*.
Screening O=C(O)CCc1ccc(-c2ccc(Br)cc2)n1Cc1ccco1 returned POLI inh 50µM*, POLK inh -38%, POLB inh inconclusive, WRN inhibitor -12%[57.1 µM], FEN1 inhibitor 0% and POLH inh 56µM*.
`COc1cc(N)c(Cl)cc1C(=O)OCCN1CCCCC1` gave POLI inh 3%[58.9 µM], POLK inh 3%[60.1 µM], POLB inh 2%[57.1 µM], FEN1 inhibitor 11µM* and POLH inh 1%[57.1 µM].
For O=C(O)c1cccc(CN2C(=O)S/C(=C/c3ccccc3[N+](=O)[O-])C2=O)c1 the results were POLI inh 20µM*, POLK inh -25%, POLB inh 28%, WRN inhibitor -12%, FEN1 inhibitor -17% and POLH inh 79µM*.
`O=C1CCCN2N=C(SCC(=O)Nc3nccs3)SC2=N1` gave POLI inh inconclusive, POLK inh -8%, POLB inh 32µM*, WRN inhibitor inconclusive, FEN1 inhibitor 11% and POLH inh 79µM*.
Screening CCOC(=O)N1CCN(C2=C(NS(=O)(=O)c3ccc(NC(C)=O)cc3)C(=O)c3ccccc3C2=O)CC1 returned POLI inh 6.3µM*, POLK inh -10%, POLB inh inconclusive, WRN inhibitor 1%[11.6 µM], FEN1 inhibitor inconclusive and POLH inh -5%.
Screening CC1=NN(CCC#N)C(=O)/C1=C/c1ccc(N(C)C)cc1 returned POLI inh 28%, POLK inh 9%, POLB inh -29%, WRN inhibitor -7%, FEN1 inhibitor -7% and POLH inh -18%.
